Compound activity from PubChem.
PI4K2A block – blocks human PI4K2A kinase activity; activity change, negative = inhibition, % at 76.9 µM; AID 1346378; actives 0.13% (n = 420,000); purified PI4K2A, ADP-Glo luminescence, 1 h; active compounds read low; in the data active means activity change below about -50%; inconclusive means mostly about -30% to -49%;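 further: -100% = wells without enzyme as full effect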
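In this quantitative HTS, ADP production by PI4K2A was quantified luminescently after 1 h at ambient temperature; 100 microM adenosine served as plate-quality control.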
VDR inh – vitamin D3 receptor (human) inhibition; actives 0.93% (n = 400,000); Potency, µM, without a hit: max response, negative = inhibition, most hits filed as inhibitors; P11473; AID 504847; VDR-SRC2-3 peptide fluorescence polarization, 2 h; further: potency means the concentration at half of the fitted maximal effect
Target sequence (P11473 whole entry, looked up): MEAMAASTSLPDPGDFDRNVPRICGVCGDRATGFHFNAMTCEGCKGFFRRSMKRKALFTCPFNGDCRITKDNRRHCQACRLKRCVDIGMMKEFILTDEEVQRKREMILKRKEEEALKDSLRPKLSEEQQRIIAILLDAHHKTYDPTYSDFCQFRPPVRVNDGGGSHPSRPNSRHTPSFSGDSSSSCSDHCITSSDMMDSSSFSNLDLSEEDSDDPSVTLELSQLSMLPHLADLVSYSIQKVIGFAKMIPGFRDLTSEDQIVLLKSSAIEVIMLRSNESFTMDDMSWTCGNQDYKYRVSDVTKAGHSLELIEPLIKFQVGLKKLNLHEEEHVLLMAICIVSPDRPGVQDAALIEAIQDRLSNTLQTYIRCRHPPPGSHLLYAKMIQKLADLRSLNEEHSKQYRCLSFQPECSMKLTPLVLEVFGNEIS
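After 23 nl compound addition and a short centrifugation, plates sat for 2 hours at ambient temperature; polarization of fluorescence then indicated loss of VDR binding to peptide SRC2-3.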
PLK1 PBD block – blocks phosphopeptide binding to human PLK1 polo-box domain | actives 2.8% (n = 360,000) | Potency, µM, for inactives: max response, negative = inhibition, hits mostly inhibitors | P53350 | Plk1 PBD binding of FITC phosphopeptide, fluorescence polarization | AID 720504; further: potency means the concentration at half of the fitted maximal effect; series mostly up to about 57 µM; nearly all actives have a fitted effect of over 65% in size
GLS inh – blocks human kidney-isoform glutaminase activity. actives 0.21% (n = 410,000). GLS enzymatic activity, qHTS titration. O94925. AID 624170. Potency, µM (top dose mostly 45.5 µM), inactives show at the highest dose activity change, negative = inhibition, actives largely listed as inhibitors; further: potency means the concentration at half of the fitted maximal effect
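Assay buffer: 45 mM KH2PO4 pH 8.2, 0.02% Tween-20. hKGA acts on L-glutamine (1 mM solution added); product glutamate is reported by an oxidase/peroxidase Amplex Red coupling, with fluorescence taken at baseline and 30 min.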
GCN5L2 inh – GCN5L2 (KAT2A) acetyltransferase inhibition. Potency, µM (highest dose often 58.9 µM), for the others: at the highest dose activity change, negative = inhibition, hits mostly inhibitors. GCN5L2 HAT assay, ThioGlo1 CoA-SH fluorescence. Q92830. actives 0.21% (n = 390,000); further: potency means the concentration at half of the fitted maximal effect
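Fluorescence readout, Ex340nm/Em540nm: ThioGlo1 (50uM final) reacts with free CoA thiol released as 20nM GCN5L2 acetylates H3(1-25) peptide (75uM) using acetyl-CoA (70uM). Compound and enzyme sat 15 min beforehand; 20 min room-temperature reaction.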
Starred values were filed as active, the others as inactive; ? = inconclusive; . = not tested or not shown; ! = not active in a repeat. The list is not random: actives were taken first. Their share in the collection is about 3.1%. Unless noted, the call rests on the fitted dose curve; in most records, active means well fitted curve in the direction sought with a large enough effect; inconclusive means small, poorly fitted or top-dose-only effect, or another doubt; inactive means no such curve, though single readings can be large; an effect the other way counts as inactive or inconclusive. Unless noted, on the % scale 0 is the no-effect control and ±100 the full control effect.

SMILES	PI4K2A block	VDR inh	PLK1 PBD block	GLS inh	GCN5L2 inh
CC(C)(C)OC(=O)N(Cc1ccccc1)Cc1ccccc1OCc1cccc(NC(=O)C2CCC2)c1	1.6	-5.9%	0.7%	-5.6%	.
Cc1ccc(/C=C/C(=O)O)cc1S(=O)(=O)Nc1ccccc1C(=O)O	1.7	-0.8%	-24.6%	1.1%	-10.3%
Nc1nc(SCC(=O)Nc2ccc(Br)cc2Br)n[nH]1	8.6	-7.6%	1.5%	53.9%	2.6%
Cc1ccc(-n2c(SCC(=O)NN=Cc3c[nH]c4ccccc34)nnc2-c2ccccc2)cc1	-4.7	.	.	.	.
Cc1cc(-n2c(C)cc(C(=O)CSc3ccccn3)c2C)no1	-1.2	-14.7%	16.8µM*	-2.0%	2.1%
COc1ccc(Cc2nnc(NCCO)[nH]c2=O)cc1OC	3.8	?	5.97µM*	?	7.0%
COc1ccc(S(=O)(=O)Nc2ccccc2)cc1	-1.6	5.1%	-3.5%	-7.8%	.
CCOc1ccc(NC(=O)C2CCCN(S(=O)(=O)c3ccc4[nH]c(=O)ccc4c3)C2)cc1 (centres undefined)	-0.8	-20.0%	26.7µM*	1.4%	-7.8%
c1ccc(Nc2nc(-c3ccoc3)nc3ccccc23)cc1	.	28.2µM*	.	.	?
COc1cc2c(cc1OC)n(CC(=O)NC1CCCCCC1)n1c(C)cc(=O)nc21	-13.3	-7.6%	26.7µM*	9.9%	0.3%
CCOC(=O)C(C)Sc1nc2c(c(=O)[nH]c(=O)n2C)n1Cc1ccc(Cl)cc1 (centres undefined)	-4.0	89.1µM*	21.2µM*	?	-4.8%
S=C(NCC1CCCO1)c1ccc(Br)cc1 (centres undefined)	-3.6	?	11.9µM*	19.5%	-9.5%
COc1ccc(C(=O)CCN2CCCC(C)C2)cc1 (centres undefined)	11.3	70.8µM*	?	-0.5%	3.9%
COc1ccc(-c2cc3c(=O)n(CC(=O)Nc4ccc(Cl)cc4)ncn3n2)cc1	-1.5	-5.7%	-3.2%	2.4%	-15.0%
Cc1ccc2nc3c(nc2c1C)CCCC3	4.8	-1.8%	-7.8%	5.7%	18.7%
Cc1oc(C)c2c(=O)cc(-c3ccc4c(c3)OCO4)cc(OC(=O)c3ccccc3Br)c12	-2.6	-1.9%	.	6.0%	-8.1%
CC1=C(/C=C/C(C)=C/C=C/C(C)=C\C(=O)O)C(C)(C)CCC1	-0.3	50.1µM*!	?	2.4%	-4.3%
Cc1ccc(F)cc1NC(=O)COC(=O)c1ccc(S(C)(=O)=O)c([N+](=O)[O-])c1	.	-25.4%	.	.	.
COc1ncc2nc(-c3cccs3)c(=O)n(CCC#N)c2n1	.	-7.0%	.	.	35.5µM*
C=CCc1cccc2cc(C(=O)Nc3ccc(S(=O)(=O)Nc4nnc(CC)s4)cc3)c(=O)oc12	1.6	-16.8%	21.2µM*	-17.0%	26.8%
Clc1ccc(-c2cc3ccccc3nc2N2CCOCC2)cc1	0.2	?	15µM*	?	-10.6%
COC(=O)[C@H](C(C)C)N1CCc2nnn(Cc3ccc(C)cc3)c2-c2cc(F)ccc2S1(=O)=O	1.8	.	.	.	.
CCOC(=O)/C=C/C(=O)OCC(=O)Nc1ccc(OC)c(Cl)c1	2.4	79.4µM*	?	-0.8%	-1.5%
Cc1cc(OCCOCC[N+](C)(C)Cc2ccccc2)ccc1C(C)(C)CC(C)(C)C	-1.8	.	.	.	.
CC(=O)CSc1nnc2cc(C)c3cc(C)cc(C)c3n12	0.3	12.0%	.	3.2%	0.9%
SMILES	PI4K2A block	VDR inh	PLK1 PBD block	GLS inh	GCN5L2 inh
CCNc1ncc2ncc(=O)n(C)c2n1	.	-1.8%	.	.	?
COc1ccc(/C(C)=N/NC(=O)CNC(=O)c2cccnc2)cc1	0.8	-14.1%	-6.5%	5.9%	-3.7%
COc1cccc(CNC(=O)C2CCC(CNS(=O)(=O)c3ccc(Br)s3)CC2)c1 (centres undefined)	3.0	21.7%	.	1.9%	-9.7%
COc1cc(C2CC(=O)NC3=C2C(=O)CC(C)(C)C3)ccc1O (centres undefined)	-1.3	-5.6%	-6.9%	23.4%	-3.8%
CC(C)(C)C(=O)Nc1nc(=S)ss1	6.4	?	?	4.6%	-24.4%
O=C(NNc1ccc(-c2csnn2)cc1)c1ccccc1C(F)(F)F	-3.3	-0.7%	-22.6%	11.2µM*	-0.8%
Cc1ccccc1CNS(=O)(=O)c1c(C)[nH]c(C)c1C(=O)N1CCCCC1	-8.5	-25.1%	26.7µM*	20.4%	-3.3%
C[C@]12CC[C@@H]3c4ccc(O)cc4CC[C@H]3[C@@H]1CC[C@H]2O	.	7.5%	.	.	-22.9%
C=Cc1ccc(CN2CCCN(Cc3ccc(F)cc3)S2(=O)=O)cc1	-1.9	4.2%	2.2%	-7.6%	-3.0%
Cc1cc2c(SCC(=O)Nc3ccccc3O)ncnc2s1	-26.5	-17.5%	29.9µM*	3.9%	.
CCOC(=O)C(NC(C)=O)(Nc1ccc(S(=O)(=O)Nc2cc(C)on2)cc1)C(F)(F)F (centres undefined)	-10.1	20.3%	-9.1%	4.7%	1.6%
Cn1c(NCCCN2CCOCC2)nc2c1c(=O)n(Cc1ccc(Cl)c(Cl)c1)c(=O)n2C	3.8	-9.6%	2.6%	-16.4%	2.7%
Cc1nn(CCCC(=O)Nc2sc3c(c2C#N)CCC3)c(C)c1[N+](=O)[O-]	0.8	?	29.9µM*	-8.0%	-8.8%
CCOC(=O)C(=Cc1ccc(-n2cncn2)cc1)C(=O)OCC	7.1	15.8µM*	?	-2.0%	1.8%
CC1(C)Cc2c(C#N)c(N)n(-c3ccccc3)c(=S)c2CO1	0.2	27.1%	10.6µM*	-9.9%	-5.9%
Cc1ccc(C)c(N2CCN(C(=O)C3CCN(S(=O)(=O)c4cccc5nsnc45)CC3)CC2)c1	-61.2*	11.0%	-7.9%	-0.5%	-14.9%
Cc1[nH]ccc(=O)c1Cc1c(Cl)cccc1Cl	-2.3	2.4%	0.5%	-8.6%	18.9%
CCc1ccc2nc(NC(=O)c3ccc(N4C(=O)CCC4=O)cc3)sc2c1	2.1	5.5%	2.5%	12.4%	4.1%
COC(=O)c1cc(=O)c(O)c2c(O)c(O)ccc2c1	.	22.4µM*	.	.	-22.0%
O=C(NC1c2ccccc2-c2ccccc21)c1ccco1	3.1	-11.0%	21.2µM*	11.7%	-0.5%
O=C(Cc1ccsc1)Nc1cc(F)ccc1F	7.7	-3.5%	-3.3%	1.1%	1.3%
O=C1C(=Cc2ccco2)CCCC1=Cc1ccco1	-2.7	-3.3%	-17.7%	?	.
C=C1C(=O)OC2CC1C(O)CC(C)=CCCC(C)=CC(O)CC2C (centres undefined)	3.3	?	-6.8%	2.3%	.
Clc1ccccc1-c1nn2c(-c3ccncc3)nnc2s1	-11.7	?	23.8µM*	-25.7%	-2.3%
